Test results as given in the supplement of paper PMC7156485.

Test system: TDF
Experiment: H1.0 immunofluorescence intensity relative to DMSO (% of DMSO); higher = stronger H1.0 induction, active = 120 or more
Details: concentration: 10 µM; 24 h
Procedure, shortened: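 Cell number or H1.0 nuclear intensity appears as percent of the plate control, based on the median of replicates. Measurements came from HCC1569 and TDF cells exposed in triplicate to compounds at 10 µM for 24 h at 37 °C, then imaged in six fields per well at ×10. Positional effects were smoothed out of HCC1569 values.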
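Further: TDF is a line of transformed human dermal fibroblasts of mesenchymal origin.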

Compound	H1.0 immunofluorescence intensity
Cc1[nH]c(=O)c(C#N)cc1-c1ccncc1 [Milrinone]	92.3 (inactive)
O=C1CSC(c2cccc(Br)c2)N1c1cc(Cl)ccc1O (stereo not given)	94.8 (inactive)
CC1C(=O)N=C2Nc3cccc(Cl)c3CN21 (stereo not given) [Quazinone]	94.9 (inactive)
COc1cc2c(cc1O)CCC1C2CCC2(C)C(O)CCC12 (stereo not given) [2-methoxyestradiol]	156 (active)
Br.C=CCN1CCc2c(cc(O)c(O)c2Br)C(c2ccccc2)C1 (stereo not drawn) [R(+)-6-Bromo-APB hydrobromide]	89.7 (inactive)
NC(CO)C(=O)NNCc1ccc(O)c(O)c1O (stereo not given) [Benserazide]	101 (inactive)
CN1CCc2cccc3c2C1Cc1ccc(O)c(O)c1-3.Cl (stereo not given) [Apomorphine hydrochloride hemihydrate]	94.8 (inactive)
CCCCCC=CCC=CCC=CCC=CCCCC(=O)O [Arachidonic acid]	101 (inactive)
Cc1nc(C(=O)N2CCC[C@H]2Cc2nnc(-c3ccccc3)o2)c(-c2ccccc2F)s1	97.5 (inactive)
COc1cc2c(cc1OC)C(c1ccccc1)CN(C)CC2.O=C(O)C=CC(=O)O (stereo not given)	94.3 (inactive)
CC(=O)NCCc1ccc(O)c(O)c1 [N-Acetyldopamine monohydrate]	96.7 (inactive)
CS(=O)(=O)CCNCc1ccc(-c2ccc3ncnc(Nc4ccc(OCc5cccc(F)c5)c(Cl)c4)c3c2)o1 [Lapatinib]	124 (active)
O=C1NC(=O)C(c2cnc3ccccn23)=C1c1cn2c3c(cc(F)cc13)CN(C(=O)N1CCCCC1)CC2	138 (active)
COc1ccc2c(c1)c(CC(=O)O)c(C)n2C(=O)c1ccccc1 [1-benzoyl-5-methoxy-2-methylindole-3-acetic acid]	96.8 (inactive)
Nc1nc(=O)c2ncc(=O)[nH]c2[nH]1 [Isoxanthopterin]	92.2 (inactive)
COc1cc(C=CC(=O)CC(=O)C=Cc2ccc(O)c(OC)c2)ccc1O [Curcumin]	106 (inactive)
CCCCCCCCCCCC=CCCCCCCC(=O)O [8(Z)-Eicosenoic acid]	100 (inactive)
CCCCCC(O)C=CC=CCC=CCCCCCCC(=O)O (stereo not given)	99.2 (inactive)
O=C(C=Cc1ccc(O)cc1)CC(=O)C=Cc1ccc(O)cc1 [Bis demethoxycurcumin]	96 (inactive)
CC1CCC2(OC1)OC1CC3C4CCC5CC(O)CCC5(C)C4CCC3(C)C1C2C (stereo not given) [Sarsasapogenin]	106 (inactive)

Compound	H1.0 immunofluorescence intensity
CCOC(=O)C12CC1C(=NO)c1ccccc1O2 (stereo not given)	93.9 (inactive)
CNc1cc(NS(=O)(=O)c2ccc(N)cc2)nc(NC)n1.Cl.Cl [Ro 04-6790 dihydrochoride]	98.7 (inactive)
CN(C)CCCN1c2ccccc2CCc2ccccc21.Cl [Imipramine hydrochloride]	97.2 (inactive)
Nc1nc(OCc2cc(Br)cs2)c2[nH]cnc2n1 [6-[(4-bromo-2-thienyl)methoxy]-1H-purin-2-amine]	97.7 (inactive)
CN1CCC(c2c(O)cc(O)c3c(=O)cc(-c4ccccc4Cl)oc23)C(O)C1 (stereo not given) [Alvocidib]	132 (active)
Cl.Cl.Cl.Ic1ccc(N2CCN(Cc3c[nH]c4ncccc34)CC2)cc1 [L-750,667 trihydrochloride]	103 (inactive)
CCCCCCCCCCCCCC=CC(O)C(CO)N(C)C (stereo not given) [N,N-Dimethylsphingosine]	101 (inactive)
CCCCCC(O)C=CC=CCC=CCCCC(=O)O (stereo not given)	97 (inactive)
COc1ccc(-c2ccc3c(N4CCOCC4)nc(N4CC(C)OC(C)C4)nc3n2)cc1CO (stereo not given)	87.6 (inactive)
Cc1ccc(-c2ncc(Cl)cc2-c2ccc(S(C)(=O)=O)cc2)cn1 [Etoricoxib]	101 (inactive)
Cc1ccc(C(=CCN2CCCC2)c2ccccn2)cc1.Cl [Triprolidine hydrochloride]	97.5 (inactive)
COC(=O)Nc1nc2ccc(C(=O)c3ccccc3)cc2[nH]1 [Mebendazol]	188 (active)
CN(C)CCOc1cc(-c2cn[nH]c2)ccc1NC(=O)C1COc2ccccc2O1 (stereo not given)	87.3 (inactive)
CN(C)CC(=O)Nc1ccc2[nH]c(=O)c3ccccc3c2c1.Cl.O	97.4 (inactive)
Cc1ccccc1C(C(=O)NC1CCCCC1)N(C(=O)Cn1ccnc1C)c1cccc(F)c1 (stereo not given)	95.3 (inactive)
CC(C)NCC(O)c1ccc(O)c(O)c1.Cl (single isomer, unassigned; (-)) [(-)-Isoproterenol hydrochloride]	89.5 (inactive)
S=C([S-])OC1CC2CC1C1CCCC21.[K+] [D-609 potassium]	95.2 (inactive)
COc1ccc(/C=C2\COc3ccc(C)cc3C2=O)cc1O	126 (active)
CCCCCC=CC=C1C(=O)C=CC1CC=CCCCC(=O)O (stereo not given) [15d-Prostaglandin J2]	97.5 (inactive)
O=C(O)c1cccnc1C(=O)O [Quinolinic acid]	90.7 (inactive)
